# Results reported in PubChem BioAssay (NCATS).
# Results filed as inconclusive are left out. Activity calls are given as the source filed them. Calls come from the whole dose curve; as a rule, active = well fitted inhibition curve with a large enough effect; inconclusive = small, poorly fitted or top-dose-only effect; inactive = flat fitted curve, though single readings scatter.
# Assay: qHTS profiling for inhibitors of Plasmodium falciparum proliferation (AID 504749); note: nearly all actives have a fitted effect of over 60% in size;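 for activity, negative = inhibition: 0% = DMSO vehicle and full inhibition = artemisinin control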
# Conditions: P. falciparum in erythrocytes, SYBR Green DNA, 72 h; at 12.8 µM (top of the series); parasite line A
# Description: NIH National Institute of Allergy and Infectious Diseases [NIAID] NIH Chemical Genomics Center [NCGC] MLPCN Grant: None Assay Provider: Xinzhuan Su, NIAID NCGC Assay Overview: Plasmodium falciparum is a virulent malarial parasite that kills 1-2 million people worldwide each year. Transmitted by mosquitoes, the sporozoite form of the parasite enters the blood stream to infect hepatocytes, where they become merozoites that infect red blood cells (erythrocytes). Within erythrocytes, merozoites begin a […] cycle of growth and division, after which the parasite is released to infect new red blood cells. Gametocytes, which form within erythrocytes as well, circulate in the bloodstream and are ingested by the mosquito, thereby completing the life cycle. To profile malarial isolates for differential chemical responses and to identify inhibitors of malarial growth, an assay that measures P. falciparum growth and replication within erythrocytes was employed. This assay uses a DNA binding fluorescent dye (SYBR Green) to detect parasite DNA following cell lysis. Because mature erythrocytes lack DNA, only Plasmodium-derived DNA is detected.
# NCGC Assay Protocol Summary: The SYBR Green viability assay was adapted from a method described previously (Plouffe et al., 2008). For screening 3 ul culture medium was dispensed into 1536 well black clear bottom plates (Aurora Biotechnologies) using a Multidrop Combi (Thermo Fisher Scientific Inc.), 23 nL compounds in DMSO were added by a pin tool (Kalypsys), and 5 ul of erythrocytes infected with P. falciparum (0.3% parasitemia, 2.5% hematocrit final concentration) were added. The plates were incubated at 37 C in a humidified incubator in 5% CO2 for 72 h, and 2 ul lysis buffer (20 mM Tris HCl, 10 mM EDTA, 0.16% saponin, 1.6% triton X, 10X SYBR Green I supplied as 10,000X […] by Invitrogen) was added to each well. The plates were mixed for 25 sec with gentle shaking and incubated overnight at room temperature in the dark. The following morning, fluorescence intensity at 485(14) nm excitation and 535(25) nm emission wavelengths was measured on an EnVision (Perkin Elmer) plate reader. Plate reads were normalized relative to the control inhibitor (0.29 uM artemisinin) and vehicle (DMSO) wells present on each plate and then corrected by an algorithm using vehicle-only control plates at the beginning and end of the compound plate stack.
# Potency is the fitted concentration of half-maximal effect.
row,Compound,"activity, negative = inhibition"
1,Nc1nc2c(c(=O)[nH]1)N(C=O)[C@H](CNc1ccc(C(=O)N[C@@H](CCC(=O)O)C(=O)O)cc1)CN2,9.3% (inactive)
2,COc1ccc([C@@H]2CNC(=O)C2)cc1OC1CCCC1,9.55% (inactive)

# Same assay, conditions: P. falciparum in erythrocytes, SYBR Green DNA, 72 h; at 12.8 µM (top of the series); parasite line B
row,Compound,"activity, negative = inhibition"
1,Nc1nc2c(c(=O)[nH]1)N(C=O)[C@H](CNc1ccc(C(=O)N[C@@H](CCC(=O)O)C(=O)O)cc1)CN2,7.79% (inactive)
2,COc1ccc([C@@H]2CNC(=O)C2)cc1OC1CCCC1,-3.14% (inactive)

# Same assay, conditions: P. falciparum in erythrocytes, SYBR Green DNA, 72 h; at 28.7 µM (top of the series); parasite line A
row,Compound,"activity, negative = inhibition"
1,COc1ccc2c(c1OC)C(=O)OC2[C@H]1c2c(cc3c(c2OC)OCO3)CCN1C (some centres undefined),5.64% (inactive)
2,OCC(O)C(O)C(O)CO (centres undefined),4.99% (inactive)

# Same assay, conditions: P. falciparum in erythrocytes, SYBR Green DNA, 72 h; at 28.7 µM (top of the series); parasite line B
row,Compound,"activity, negative = inhibition"
1,COc1ccc2c(c1OC)C(=O)OC2[C@H]1c2c(cc3c(c2OC)OCO3)CCN1C (some centres undefined),5.33% (inactive)
2,OCC(O)C(O)C(O)CO (centres undefined),7.38% (inactive)

# Same assay, conditions: P. falciparum in erythrocytes, SYBR Green DNA, 72 h; parasite line A
row,Compound,Potency
1,CCC(C(=O)O)C1CCC(C)C(C(C)C(O)C(C)C(=O)C(CC)C2OC3(C=CC(O)[C@@]4(CC[C@](C)(C5CC[C@@](O)(CC)C(C)O5)O4)O3)C(C)CC2C)O1 (some centres undefined),1000 nM (active)
2,COc1cccc2c1C(=O)c1c(O)c3c(c(O)c1C2=O)C[C@@](O)(C(=O)CO)C[C@@H]3O[C@H]1C[C@H](N)[C@H](OC2CCCCO2)[C@H](C)O1 (some centres undefined),3160 nM (active)
3,CCCCCCCCCCCC(CC1OC(=O)C1CCCCCC)OC(=O)C(CC(C)C)NC=O (centres undefined),355 nM (active)

# Same assay, conditions: P. falciparum in erythrocytes, SYBR Green DNA, 72 h; parasite line B
row,Compound,Potency
1,CCC(C(=O)O)C1CCC(C)C(C(C)C(O)C(C)C(=O)C(CC)C2OC3(C=CC(O)[C@@]4(CC[C@](C)(C5CC[C@@](O)(CC)C(C)O5)O4)O3)C(C)CC2C)O1 (some centres undefined),1120 nM (active)
2,COc1cccc2c1C(=O)c1c(O)c3c(c(O)c1C2=O)C[C@@](O)(C(=O)CO)C[C@@H]3O[C@H]1C[C@H](N)[C@H](OC2CCCCO2)[C@H](C)O1 (some centres undefined),4470 nM (active)
3,CCCCCCCCCCCC(CC1OC(=O)C1CCCCCC)OC(=O)C(CC(C)C)NC=O (centres undefined),708 nM (active)
